A short description of experiment [1]: qHTS assay to identify small molecule antagonists of the estrogen receptor beta (ER-beta) signaling pathway - cell viability counter screen (AID 1259382; active means well fitted curve in the direction sought with a large enough effect in the repeat runs; an effect the other way counts as inactive or inconclusive;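 further: HEK293T cells carrying ER-beta-UAS-bla reporter stimulated with estradiol; series mostly up to about 92 µM; nearly all actives have a fitted effect of over 55% in size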). The essentials:
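ER-beta-UAS-bla HEK293T cells in 2% charcoal-stripped FBS medium, treated with compound plus 1 nM 17-beta-estradiol for 16 h at 37C. Viability read by CellTiter-Glo luminescence after 30 min at room temperature in the same wells.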
In general terms: Quantitative high-throughput screening tests each substance at several concentrations.

For experiment [2], the target named is Estrogen receptor (Homo sapiens) (UniProt P03372). Description: qHTS assay to identify small molecule agonists of the estrogen receptor alpha (ER-alpha) signaling pathway in the presence of an antagonist (AID 1259383). Further: top concentration of the series differs between compounds; nearly all actives have a fitted effect of over 15% in size. The essentials: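 VM7Luc4E2 cells express endogenous full-length ER-alpha with an ERE-luciferase reporter and were hormone-deprived for 5 days. Compounds at 15 concentrations were added with 10.0nM ICI-182,780 for 22hr at 37C. Luminescence was read with ONE-Glo.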

Experiment [3] can be described thus: qHTS assay to identify small molecule agonists or antagonists of the thyroid stimulating hormone receptor (TSHR) signaling pathway - wild type cell line counter screen (AID 1259384). In short, it runs like this:
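Counter screen in untransfected Hek293: compounds (15-point titration, triplicate) plus phosphodiesterase inhibitor Ro20-1724 added after 18 h plating; 30 min RT. Intracellular cAMP via competitive d2/cryptate immunoassay, 1 h incubation.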

Experiment [4] deals with Thyrotropin receptor (Homo sapiens) (UniProt P16473). As to the kind of experiment: qHTS assay to identify small molecule antagonists of the thyroid stimulating hormone receptor (TSHR) signaling pathway (AID 1259385). Further: nearly all actives have a fitted effect of over 20% in size. In short, it runs like this: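 Antagonist mode: compound-treated TSHR-expressing HEK293 cells were stimulated with 1.5 ng/mL TSH (final) in presence of Ro20-1724 for 30 min at RT. HTRF cAMP detection after 1 h; each compound tested at 15 concentrations, triplicate.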

Experiment [5] is described as follows: qHTS assay to identify small molecule agonists of the estrogen receptor alpha (ER-alpha) signaling pathway in the presence of an antagonist - cell viability counter screen (AID 1259386; active means well fitted curve in the direction sought with a large enough effect in the repeat runs; an effect the other way counts as inactive or inconclusive;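 further: series mostly up to about 92 µM; cells exposed to compounds for 22 h at 37 °C before the viability read; nearly all actives have a fitted effect of over 30% in size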). In short, it runs like this: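 Cell viability in VM7Luc4E2 cells (endogenous full-length ER-alpha) measured by CellTiter-Fluor fluorescence in the same wells as the luciferase screen. Cells pre-cultured 5 days in charcoal-stripped serum, then treated 22 h with compounds at 15 concentrations plus 10.0nM ICI-182,780.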

Experiment [6] concerns the target Progesterone receptor (Homo sapiens) (UniProt P06401). Description: qHTS assay to identify small molecule agonists of the progesterone receptor (PR) signaling pathway (AID 1346784). Further: nearly all actives have a fitted effect of over 30% in size. Further: potency means the concentration at half of the fitted maximal effect. The essentials:
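Fluorescence from LiveBLAzer B/G FRET substrate cleavage (2 hr, RT) reported PR activation in PR-UAS-bla HEK 293T cells treated 16 hr at 37C/5% CO2 with compounds; medium contained 2% charcoal-stripped FBS.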

Experiment [7] in a line: qHTS assay to identify small molecule antagonists of the progesterone receptor (PR) signaling pathway - cell viability counter screen (AID 1346798; active means well fitted curve in the direction sought with a large enough effect in the repeat runs; an effect the other way counts as inactive or inconclusive; further: series mostly up to about 92 µM; nearly all actives have a fitted effect of over 50% in size). The essentials:
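CellTiter-Glo luminescence; PR-UAS-bla HEK293T, 3,000 cells/well; compound + R5020, 16 hr, 37C/5% CO2; 30 min RT before read.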

The nature of experiment [8]: qHTS assay to identify small molecule agonists of the progesterone receptor (PR) signaling pathway - cell viability counter screen (AID 1346799). Further: nearly all actives have a fitted effect of over 45% in size. The essentials: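 In parallel with the beta-lactamase readout, cytotoxicity toward PR-UAS-bla HEK293T cells was measured by CellTiter-Glo luminescence following 16 hr compound incubation in 2% charcoal-stripped FBS medium.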

Experiment [9] in a line: qHTS assay to identify small molecule antagonists of the TGF-beta/Smad signaling pathway - cell viability counter screen (AID 1346824; active means well fitted curve in the direction sought with a large enough effect in the repeat runs; an effect the other way counts as inactive or inconclusive; further: nearly all actives have a fitted effect of over 50% in size). The essentials: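 Cytotoxicity counter-screen run in the same wells as the beta-lactamase Smad reporter read: CellTiter-Glo luminescence after 30 min at room temperature. HEK 293T SBE-bla cells had 5 hr compound exposure at 37 C with TGF-beta1 (0.25 ng/mL stock).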

The target in experiment [10] is Progesterone receptor (Homo sapiens) (UniProt P06401). Description: qHTS assay to identify small molecule antagonists of the progesterone receptor (PR) signaling pathway (AID 1346795; active means well fitted inhibition curve with a large enough effect in the signal ratio in the repeat runs, not every such curve was filed as active; the % refers to the signal ratio). The essentials: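 Fluorescence intensity measured 2 hr after adding beta-lactamase FRET substrate to PR-UAS-bla HEK293T cells that had been co-treated 16 hr with compound and 1 nM R5020 (final concentration) in 2% charcoal-stripped FBS.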

Unmarked numbers belong to inactive results. Records with an inconclusive call do not appear. Active and inactive are the calls of the source. Unless noted, the call rests on the fitted dose curve.

Sequence of Estrogen receptor (Homo sapiens) (P03372 whole entry, looked up): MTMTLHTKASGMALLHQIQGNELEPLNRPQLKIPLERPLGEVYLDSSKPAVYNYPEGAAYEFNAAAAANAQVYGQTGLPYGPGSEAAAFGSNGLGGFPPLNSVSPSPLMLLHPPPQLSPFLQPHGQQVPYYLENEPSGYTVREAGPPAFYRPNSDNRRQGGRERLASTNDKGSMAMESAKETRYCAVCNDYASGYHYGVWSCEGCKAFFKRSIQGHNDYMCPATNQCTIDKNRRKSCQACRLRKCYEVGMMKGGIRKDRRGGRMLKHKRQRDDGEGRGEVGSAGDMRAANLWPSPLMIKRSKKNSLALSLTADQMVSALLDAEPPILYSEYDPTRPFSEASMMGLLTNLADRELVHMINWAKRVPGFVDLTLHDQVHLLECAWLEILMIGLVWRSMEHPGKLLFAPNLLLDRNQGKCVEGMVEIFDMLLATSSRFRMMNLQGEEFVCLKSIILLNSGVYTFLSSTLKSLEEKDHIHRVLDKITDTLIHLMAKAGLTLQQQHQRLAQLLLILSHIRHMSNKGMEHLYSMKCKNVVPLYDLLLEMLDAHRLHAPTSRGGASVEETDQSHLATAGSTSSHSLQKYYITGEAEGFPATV
Sequence of Thyrotropin receptor (Homo sapiens) (P16473 whole entry, looked up): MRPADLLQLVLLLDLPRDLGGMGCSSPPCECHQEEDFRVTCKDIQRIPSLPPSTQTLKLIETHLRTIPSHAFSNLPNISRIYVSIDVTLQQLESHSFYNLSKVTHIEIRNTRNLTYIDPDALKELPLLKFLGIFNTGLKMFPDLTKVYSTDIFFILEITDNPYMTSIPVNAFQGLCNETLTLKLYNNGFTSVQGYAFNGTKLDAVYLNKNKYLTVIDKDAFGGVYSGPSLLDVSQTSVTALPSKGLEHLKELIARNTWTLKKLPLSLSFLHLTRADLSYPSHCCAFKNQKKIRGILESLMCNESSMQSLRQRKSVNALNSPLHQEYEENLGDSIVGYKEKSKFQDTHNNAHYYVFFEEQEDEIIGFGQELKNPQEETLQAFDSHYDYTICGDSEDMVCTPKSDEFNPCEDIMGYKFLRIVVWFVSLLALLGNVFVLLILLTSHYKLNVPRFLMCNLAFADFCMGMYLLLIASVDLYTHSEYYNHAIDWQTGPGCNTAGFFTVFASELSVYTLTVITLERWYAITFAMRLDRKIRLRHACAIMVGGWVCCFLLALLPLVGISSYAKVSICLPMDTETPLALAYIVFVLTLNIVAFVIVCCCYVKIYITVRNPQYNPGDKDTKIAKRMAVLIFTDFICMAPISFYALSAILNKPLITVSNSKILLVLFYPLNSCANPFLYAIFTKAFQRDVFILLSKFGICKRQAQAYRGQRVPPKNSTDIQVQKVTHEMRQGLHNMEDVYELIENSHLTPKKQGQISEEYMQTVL
Sequence of Progesterone receptor (Homo sapiens) (P06401 whole entry, looked up): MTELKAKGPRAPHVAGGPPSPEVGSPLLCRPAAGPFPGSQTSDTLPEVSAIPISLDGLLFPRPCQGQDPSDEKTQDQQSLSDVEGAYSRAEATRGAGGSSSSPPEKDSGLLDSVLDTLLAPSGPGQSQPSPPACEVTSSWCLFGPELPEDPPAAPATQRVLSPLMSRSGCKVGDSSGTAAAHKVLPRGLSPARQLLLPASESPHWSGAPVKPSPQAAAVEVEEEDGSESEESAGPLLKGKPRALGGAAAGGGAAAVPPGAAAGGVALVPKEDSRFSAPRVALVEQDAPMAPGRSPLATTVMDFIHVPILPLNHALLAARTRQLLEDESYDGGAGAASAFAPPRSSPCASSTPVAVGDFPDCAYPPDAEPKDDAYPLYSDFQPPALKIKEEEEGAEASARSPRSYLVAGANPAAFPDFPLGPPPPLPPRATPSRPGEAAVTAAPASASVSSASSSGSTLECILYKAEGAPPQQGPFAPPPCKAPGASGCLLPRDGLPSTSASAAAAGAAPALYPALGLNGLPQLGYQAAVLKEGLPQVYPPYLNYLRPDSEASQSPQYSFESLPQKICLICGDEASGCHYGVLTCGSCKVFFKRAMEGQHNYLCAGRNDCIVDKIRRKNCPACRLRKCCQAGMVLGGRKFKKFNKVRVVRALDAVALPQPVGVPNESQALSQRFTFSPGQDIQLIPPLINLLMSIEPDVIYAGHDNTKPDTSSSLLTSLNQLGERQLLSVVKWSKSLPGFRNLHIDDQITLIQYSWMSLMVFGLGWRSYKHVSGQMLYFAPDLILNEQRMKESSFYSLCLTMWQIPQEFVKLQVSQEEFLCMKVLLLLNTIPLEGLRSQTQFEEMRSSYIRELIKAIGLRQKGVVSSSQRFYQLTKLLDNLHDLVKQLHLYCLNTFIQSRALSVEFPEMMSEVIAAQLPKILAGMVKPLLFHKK

Turning to `Cc1nc(C)nc(N2C[C@@H](C)N(c3ccnc([C@@H](C)O)n3)[C@@H](C)C2)n1`, the call in experiment [1], in [2], in [3], in experiment [4] and in experiment [9] was inactive. For the same molecule, the Potency entry in experiment [5], in experiment [6], in [7] and in experiment [8] was “inactive” in each case.

For `Nc1ccc(C(=O)OCC(O)CO)cc1` (stereo unspecified), the molecule was called inactive in experiment [1], in experiment [2], in [3], in experiment [4] and in experiment [9]. In addition, the Potency entry in [5], in [6], in experiment [10] and in experiment [7] was “inactive” in each case.

As for `OC[C@@H](O)[C@H](O)[C@@H](O)[C@@H](O)CO`, the molecule was classed as inactive in experiment [1], in experiment [2], in experiment [3] and in experiment [4]. In addition, the Potency entry in experiment [5], in [6], in experiment [7] and in experiment [8] was “inactive” in each case.

For the molecule `CCN(Cc1cccc(S(=O)(=O)O)c1)c1ccccc1`, the molecule was called inactive in experiment [1], in [2], in experiment [3] and in experiment [4]. The Potency entry in experiment [6], in experiment [10], in experiment [7] and in experiment [8] was “inactive” throughout.

Regarding `CN=C(NC#N)NCCSCc1csc(N=C(N)N)n1`, the molecule was classed as inactive in experiment [1], in [2], in experiment [3], in experiment [4] and in [9]. The Potency result in experiment [5] and in experiment [6] was “inactive” in each case.

On to `CCOC(=O)C(=O)c1csc(NC=O)n1`, for which the call in experiment [1], in experiment [2], in experiment [3], in experiment [4] and in [9] was inactive. For the same molecule, the Potency entry in experiment [5], in experiment [7] and in experiment [8] was “inactive” throughout.

Take `CCc1nccnc1C`: the result in [1], in [2], in [3], in experiment [4] and in [9] was inactive. Moreover, the Potency result in experiment [5], in experiment [6], in experiment [7] and in [8] was “inactive” throughout.

On to `C=CCOCC(CO)(COCC=C)COCC=C`, for which the molecule was classed as inactive in experiment [1], in experiment [2], in experiment [3] and in experiment [4]. For the same molecule, the Potency result in experiment [6], in experiment [10] and in experiment [7] was “inactive” each time.

For `CCN(CCO)c1cccc(C)c1`, the outcome in experiment [1], in experiment [2], in [3], in experiment [4] and in [9] was inactive. Also, the Potency entry in experiment [5], in [6] and in [7] was “inactive” throughout.

Take `COc1ccc(/C=N/NC(=O)c2ccncc2)cc1OC`: the molecule was called inactive in [1], in experiment [2], in [3], in [4] and in [9]. The Potency result in experiment [5], in experiment [6], in experiment [10], in experiment [7] and in experiment [8] was “inactive” each time.

For `O=C(O)/C=C/c1ccccc1`, the molecule was called inactive in [1], in experiment [2], in experiment [3], in [4] and in [9]. In addition, the Potency entry in experiment [6], in experiment [10], in [7] and in experiment [8] was “inactive” each time.

`NS(=O)(=O)c1ccc(Cl)c(S(N)(=O)=O)c1`: the outcome in [1], in [2], in experiment [3], in experiment [4] and in experiment [9] was inactive. Moreover, the Potency entry in experiment [5], in experiment [6], in [10] and in experiment [7] was “inactive” throughout.

For `O=C1CC[C@H](C(=O)N2CCCCC2)N1`, the outcome in [1], in [2], in experiment [3] and in [4] was inactive. The Potency entry in experiment [5] and in [7] was “inactive” throughout.

With `CC(Cl)COP(=O)(OCC(C)Cl)OCC(C)Cl` (stereo unspecified), the outcome in experiment [1], in [2], in experiment [3] and in experiment [4] was inactive. Besides, the Potency entry in experiment [5], in [6], in experiment [7] and in experiment [8] was “inactive” in each case.

For `C=C[Si](C)(C)O[Si](C)(C)C=C`, the result in experiment [1], in experiment [2], in [3], in experiment [4] and in experiment [9] was inactive. In addition, the Potency result in experiment [5], in [6], in [10] and in experiment [7] was “inactive” in each case.

As for `O=C1OC(=O)c2cc(Oc3ccc4c(c3)C(=O)OC4=O)ccc21`, the molecule was called inactive in experiment [1], in experiment [2], in [3], in [4] and in experiment [9]. The Potency entry in [5], in experiment [6], in [10], in [7] and in experiment [8] was “inactive” each time.

For `CCCCCCCCOC(C)=O`, the molecule was called inactive in [1], in experiment [2], in [3], in [4] and in [9]. Also, the Potency entry in experiment [5], in experiment [6], in [10] and in [7] was “inactive” throughout.

Consider `CC(=O)OC(C)c1ccccc1` (stereo unspecified), for which the result in experiment [1], in [2], in experiment [3], in experiment [4] and in [9] was inactive. Further, the Potency entry in experiment [5], in experiment [6], in [10], in experiment [7] and in experiment [8] was “inactive” in each case.

For the molecule `O=C1OC(=O)c2ccccc21`, the call in [1], in [2], in experiment [3], in experiment [4] and in [9] was inactive. The Potency entry in [5], in experiment [10] and in experiment [7] was “inactive” each time. In experiment [6], the Potency was 60.8 µM (active).

In the case of `CC(=O)Nc1ncc([N+](=O)[O-])s1`, the call in [1], in experiment [2], in experiment [3], in experiment [4] and in experiment [9] was inactive. The Potency entry in experiment [6], in experiment [10], in experiment [7] and in [8] was “inactive” throughout.

Take `C[N+](C)(C)CC(O)CCl` (stereo unspecified): the call in experiment [1], in experiment [2], in experiment [3], in experiment [4] and in [9] was inactive. Besides, the Potency entry in experiment [5], in [6], in experiment [10] and in experiment [7] was “inactive” each time.

With `Nc1nc(=O)n([C@@H]2O[C@H](CO)[C@@H](O)[C@@H]2F)cc1I`, the molecule was called inactive in experiment [1], in [2], in experiment [3], in [4] and in experiment [9]. Moreover, the Potency entry in experiment [5], in [6], in experiment [10] and in experiment [8] was “inactive” each time.

As for `OCCCCCCCl`, the result in experiment [1], in experiment [2], in experiment [3], in experiment [4] and in experiment [9] was inactive. Besides, the Potency result in experiment [6], in experiment [10], in experiment [7] and in [8] was “inactive” in each case.

On to `O=C(O)c1c(Cl)ccc(Cl)c1Cl`, for which the molecule was called inactive in [1], in experiment [2], in experiment [3], in experiment [4] and in experiment [9]. Besides, the Potency result in experiment [5], in experiment [6], in experiment [10] and in experiment [7] was “inactive” throughout.

Regarding `CC(C)CCC(=O)CCC(C)C`, the molecule was called inactive in experiment [1], in experiment [2], in experiment [3], in experiment [4] and in experiment [9]. Also, the Potency result in experiment [6], in experiment [10] and in experiment [7] was “inactive” each time.

On to `Nc1ccnc(=O)[nH]1`, for which the molecule was classed as inactive in experiment [1], in experiment [2] and in experiment [3]. Also, the Potency result in [6], in [10], in [7] and in experiment [8] was “inactive” each time.

In the case of `CCOC(=O)C(C)(C)C`, the molecule was called inactive in experiment [1], in [2], in experiment [3], in experiment [4] and in experiment [9]. The Potency in experiment [6] was 12.3 µM (active). For the same molecule, the Potency result in experiment [10], in experiment [7] and in [8] was “inactive” throughout.

For the origin of these results see PubChem BioAssay (Tox21).
